Conditions in all cases: concentration: 1 μM, replicates: in singlicate; n = 1
The test system of assay [1] is T1, PIK4CB.
T1 construct: gene PI4KB

The subject of assay [2] is PIKFYVE.
In assay [3] the test system is PIM1.
Assay [4] deals with PIM2.
Assay [5] has as its system PIM3.
The test system of assay [6] is PIP5K1A.
For assay [7], the system named is PIP5K1C.
Assay [8] has as its system PIP5K2B.
Assay [9] relates to T2, PIP5K2C.
T2 construct: gene PIP4K2C

Assay [10] has as its system T3, PKAC-alpha.
T3 construct: gene PRKACA
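Further: KINOMEscan kinase panel screen.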

As to `Cc1cnc(N)c(/C=C/c2cncc(C(=O)NCCc3ccc(Cl)cc3Cl)c2)c1.Cl` [GSK190937], the “%Inh” value was determined as 0% in [1]; 0% in assay [2]; 12% in assay [3]; 0% in assay [4]; 0% in assay [5]; 39% in assay [6]. The figures for the “%Inh” value in assay [7], in assay [8] and in assay [9] were 35%, 21% and 47%, respectively.

For the molecule `NS(=O)(=O)c1cccc(N/C=C2\C(=O)Nc3ccc(S(=O)(=O)Cc4c(Cl)cccc4Cl)cc32)c1` [GSK398099], the “%Inh” value is on record as 87% in assay [1]; 0% in assay [2]; 0% in assay [3]; 0% in [4]; 0% in assay [5]; 0% in assay [6]. The “%Inh” value in [7] came out at 0%; in [8], 0%; in [9] it was 1%; in assay [10] it was 0%.

As for `CCn1c(-c2ccccc2)nc2cnccc21` [SB-733416], the “%Inh” value in assay [1] worked out at 0%; in [2] it was 40%; in [3], 0%; in assay [4], 0%; in assay [5], 0%; in [6], 5%. Further, the “%Inh” value in [7] is given as 21%; in assay [8], 0%; in assay [9], 13%; in assay [10], 0%.

Regarding `COc1cccc(CNC(=O)NC2CCN(c3ccnc(Nc4ccc(F)cc4)n3)C2)c1` (stereo not shown) [GSK1379723], the “%Inh” value in assay [1] is 11%; in assay [2], 9%; in assay [3], 15%; in assay [4], 0%; in assay [5], 0%; in assay [6] it was 0%. Also, the “%Inh” value in assay [7] worked out at 11%; in assay [8] it was 8%; in [9], 26%; in assay [10], 0%.

Turning to `COC(=O)C(NC(=O)NC1CCN(c2ccnc(Nc3ccc(F)cc3)n2)C1)c1ccccc1` (stereo not shown) [GSK1379712], the “%Inh” value worked out at 16% in [1]; 28% in assay [2]; 0% in assay [3]; 0% in assay [4]; 0% in assay [5]; 9% in assay [6]. In addition, the “%Inh” value amounted to 41% in [7], 17% in assay [8], 29% in assay [9] and 0% in [10].

With `COc1cccc(C2=C(Nc3cc(Cl)c(O)c(Cl)c3)C(=O)NC2=O)c1` [SB-390767], the “%Inh” value in assay [1] is on record as 21%; in assay [2] it was 0%; in [3], 0%; in assay [4], 0%; in assay [5], 0%; in [6], 0%. Further, the “%Inh” value was 66% in assay [7], 15% in assay [8], 15% in [9] and 0% in assay [10].

With `Cn1cnc2c(N)ncnc21` [SKF-97623], the “%Inh” value in assay [1] is 10%; in [2], 44%; in assay [3], 5%; in [4] it was 0%; in [5] it was 0%; in assay [6] it was 30%. Further, the “%Inh” value amounted to 0% in assay [7], 14% in assay [8], 33% in [9] and 0% in [10].

`COc1nccc(-c2c(-c3ccc(F)cc3)ncn2CCCN2CCOCC2)n1` [SB-282852]: the “%Inh” value in [1] is 49%; in [2], 37%; in assay [3], 7%; in [4], 0%; in assay [5], 0%; in [6], 12%. The “%Inh” value is given as 4% in assay [7], 0% in [8], 8% in assay [9] and 0% in assay [10].

On to `Fc1ccc(-c2nc3n(c2-c2ccncc2)CCS3)cc1` [GI98581], for which the “%Inh” value in [1] is given as 0%; in [2], 0%; in assay [3], 0%; in assay [4] it was 0%; in assay [5] it was 0%; in assay [6], 33%. The “%Inh” value in [7] is given as 47%; in assay [8], 0%; in assay [9] it was 12%; in assay [10], 33%.

In the case of `CN1c2ccc(-c3ccc(C(N)=O)cc3)cc2-c2[nH]ncc2S1(=O)=O`, the “%Inh” value in assay [1] was determined as 0%; in assay [2], 4%; in [3], 9%; in [4], 0%; in assay [5], 13%; in assay [6] it was 0%. For the same molecule, the “%Inh” value in assay [7] was 81%; in assay [8] it was 6%; in assay [9], 64%; in assay [10], 13%.

Take `COc1ccc(CSc2nnc(-c3ccc4c(c3)CCO4)o2)cc1`: the “%Inh” value in assay [1] turned out to be 0%; in assay [2] it was 0%; in assay [3] it was 0%; in assay [4] it was 0%; in assay [5] it was 0%; in assay [6], 11%. In addition, the “%Inh” value in assay [7] is given as 23%; in assay [8], 9%; in assay [9] it was 14%; in assay [10] it was 0%.

Turning to `COc1ccc(Nc2nccc(N3CCC(NC(=O)c4cc5ccccc5s4)C3)n2)cc1` (stereo not shown) [GSK1379738], the “%Inh” value in [1] is listed as 19%; in assay [2], 0%; in assay [3] it was 25%; in assay [4], 0%; in [5], 21%; in assay [6], 0%. In addition, the “%Inh” value amounted to 40% in assay [7], 13% in assay [8], 47% in [9] and 0% in assay [10].

For the molecule `CNc1cc(-c2ccc3c(N)n[nH]c3c2)nc(N)n1` [GSK2224810], the “%Inh” value in assay [1] was 11%; in assay [2] it was 0%; in assay [3], 15%; in [4] it was 0%; in assay [5], 0%; in assay [6], 18%. Moreover, the “%Inh” value in [7] was 45%; in [8], 5%; in assay [9], 27%; in assay [10], 8%.

For the molecule `COc1cccc(NC(=O)Nc2ccc(C)c(-c3ccc(C(=O)Nc4ccncc4)cc3)c2)c1` [GSK1398474], the “%Inh” value in assay [1] was 0%; in [2], 0%; in assay [3] it was 15%; in assay [4] it was 0%; in assay [5] it was 22%; in assay [6], 0%. Moreover, the “%Inh” value in assay [7] was 0%; in [8], 0%; in assay [9], 0%; in assay [10], 17%.

For the molecule `O=C(Nc1n[nH]c2nc(-c3cccs3)c(Br)cc12)C1CCCC1` [SB-743341], the “%Inh” value in assay [1] is on record as 33%; in assay [2], 9%; in assay [3], 0%; in [4], 0%; in assay [5], 0%; in assay [6], 0%. Also, the “%Inh” value is listed as 23% in assay [7], 3% in assay [8], 0% in assay [9] and 0% in assay [10].

Turning to `CNc1nc(-c2ccc3c(N)n[nH]c3c2)cc(N2C[C@@H](C(=O)Nc3ccccc3)CC[C@H]2C)n1` [GSK2298859], the “%Inh” value in assay [1], in [2], in assay [3], in [4], in assay [5] and in assay [6] was 0% each time. For the same molecule, the “%Inh” value was determined as 50% in [7], 0% in assay [8], 3% in [9] and 57% in [10].

Regarding `COc1ccc(Nc2nccc(NCCNC(=O)Nc3cc(C)ccc3C)n2)cc1` [GSK1379899], the “%Inh” value in [1], in assay [2], in assay [3], in assay [4], in assay [5] and in assay [6] was 0% in each case. Also, the “%Inh” value in [7] is 18%; in assay [8] it was 6%; in assay [9], 39%; in [10], 0%.

The values are drawn from article PMC5540273 (PLoS ONE, 2017).
